{"source": "PubChem BioAssay (Tox21)", "note": "Where “and” joins values, the source holds several entries; their conditions need not be identical. Equal entries are not always repeated. Records with an inconclusive call do not appear. Unmarked numbers belong to inactive results. Calls of active or inactive are those of the source. Calls follow the shape of the dose curve; as a rule, active = well fitted cell-killing curve with a large enough effect in the repeat runs; inconclusive = weak or mixed curves, or effect the other way; inactive = flat fitted curve, though single readings scatter. % is scaled to controls: 0 for no effect and ±100 for the full control effect; potency is read from the fitted curve at half-maximal effect."}
{"assay": "cAMP Responsive Elements (CRE) small molecule antagonists, cell-based qHTS assay: qHTS cell viability counter screen (AID 2060913); also: nearly all actives have a fitted effect of over 40% in size", "settings": "CRE-bla HEK293T viability, CellTiter-Glo luminescence, 5 h; series mostly up to 92.4 µM; viability change, negative = cytotoxic: at the top concentration", "method_in_brief": "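Cytotoxicity counter screen multiplexed with the CRE-bla antagonist read: HEK293T cells in DMEM with dialyzed FBS and 25 mM HEPES were treated 3 hrs under 0.25 uM final NKH477, then viability measured by CellTiter-Glo luminescence.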"}
{"smiles": "O=C1c2ccccc2C(=O)C1c1ccccc1", "viability change, negative = cytotoxic": "-0.997% [at 42.5 µM]"}
{"smiles": "Cc1cc(C(C)(C)C)c(O)c(C)c1CC1=NCCN1", "viability change, negative = cytotoxic": "-8.01% [at 42.5 µM]"}
{"smiles": "CC(=O)C1CCCCC1=O", "note": "(stereo not given)", "viability change, negative = cytotoxic": "-15.5%"}
{"smiles": "CN1C(C)(C)CCCC1(C)C", "viability change, negative = cytotoxic": "-2.14% [at 42.5 µM]"}
{"smiles": "CCCCC(CC)COC(=O)CCCCCCCC(=O)OCC(CC)CCCC", "note": "(stereo not given)", "Potency": "inactive"}
{"smiles": "FC(F)(F)c1ccc(Cl)c(Cl)c1", "Potency": "inactive"}
{"smiles": "COc1cc2c(cc1OC)-c1cc(=Nc3c(C)cc(C)cc3C)n(C)c(=O)n1CC2", "viability change, negative = cytotoxic": "-2.37% [at 42.5 µM]"}
{"smiles": "Nc1ccccc1N", "Potency": "inactive"}
{"smiles": "CCCCNC1CC(C)(C)NC(C)(C)C1", "viability change, negative = cytotoxic": "2.12%"}
{"smiles": "Cc1ccc(O)c2ncccc12", "viability change, negative = cytotoxic": "-6.75% [at 42.5 µM]"}
{"smiles": "O=C1CCC(=O)N1Cl", "viability change, negative = cytotoxic": "-5.05%"}
{"smiles": "CCOC(=O)n1ccn(C)c1=S", "Potency": "inactive"}
{"smiles": "CC(=O)Oc1ccc([N+](=O)[O-])cc1CCl", "viability change, negative = cytotoxic": "1.3%"}
{"smiles": "COc1cc2nc(N3CCN(C(=O)C4COc5ccccc5O4)CC3)nc(N)c2cc1OC", "note": "(stereo not given)", "viability change, negative = cytotoxic": "-5.22% [at 42.5 µM]"}
{"smiles": "O=c1n(CC2CO2)c(=O)n(CC2CO2)c(=O)n1CC1CO1", "note": "(stereo not given)", "Potency": "inactive"}
{"smiles": "C#C[C@]1(O)CC[C@H]2[C@@H]3CCc4cc(OC)ccc4[C@H]3CC[C@@]21C", "Potency": "inactive"}
{"smiles": "Cc1c(NC(=O)c2cccnc2)c(=O)n(-c2ccccc2)n1C", "viability change, negative = cytotoxic": "0.761% [at 42.5 µM]"}
{"smiles": "c1ccc2c(c1)[nH]c1ccccc12", "Potency": "inactive"}
{"smiles": "CCC(C)(C)C(=O)O[C@H]1C[C@@H](C)C=C2C=C[C@H](C)[C@H](CC[C@@H]3C[C@@H](O)CC(=O)O3)[C@H]21", "Potency": "inactive"}
{"smiles": "CCCCCCCCCCCCCCCCCC[N+](C)(C)Cc1ccccc1", "Potency": "61.7 µM (active)"}
{"smiles": "C[C@]12CC[C@@H]3c4ccc(O)cc4CC[C@H]3[C@@H]1CC[C@H]2O", "Potency": "inactive"}
{"smiles": "CCCCCCCCCCCCCC[N+](C)(C)Cc1ccccc1", "Potency": "55.3 µM (active) and 26.6 µM (active) and 15.8 mM (active)"}
{"smiles": "CC(CO)(CO)C(=O)O", "viability change, negative = cytotoxic": "-0.433%"}
{"smiles": "COC(=O)CCC(=O)O", "viability change, negative = cytotoxic": "2.27%"}
{"smiles": "CCCCOC(=O)C(C)OC(=O)CCC", "note": "(stereo not given)", "viability change, negative = cytotoxic": "0.793%"}
{"smiles": "CN(C)CCC(c1ccc(Cl)cc1)c1ccccn1", "note": "(stereo not given)", "Potency": "inactive"}
{"smiles": "C=CC(=O)NCOCCCC", "Potency": "inactive"}
{"smiles": "COCc1c(C(C)C)nc(C(C)C)c(/C=C/[C@@H](O)C[C@@H](O)CC(=O)O)c1-c1ccc(F)cc1", "Potency": "inactive"}
{"smiles": "CCc1cccc(C)c1N", "Potency": "inactive"}
{"smiles": "Cc1ccc(C(C)C)cc1O", "viability change, negative = cytotoxic": "-6.88%"}
{"smiles": "COCCc1ccc(OCC2CO2)cc1", "note": "(stereo not given)", "viability change, negative = cytotoxic": "-0.92% [at 42.5 µM]"}
{"smiles": "CCCC(c1cc(C(C)(C)C)c(O)cc1C)c1cc(C(C)(C)C)c(O)cc1C", "Potency": "24.6 µM (active)"}
{"smiles": "N#Cc1cc(NC(=O)C(=O)O)c(Cl)c(NC(=O)C(=O)O)c1", "viability change, negative = cytotoxic": "-3.05% [at 42.5 µM]"}
{"smiles": "O=C(O)c1cccc(Oc2ccccc2)c1", "viability change, negative = cytotoxic": "1.17%"}
{"smiles": "CCC(C)CO", "note": "(stereo not given)", "viability change, negative = cytotoxic": "-5.88%"}
{"smiles": "O=C(O)c1cccc(C(=O)O)c1", "viability change, negative = cytotoxic": "-1.26%"}
{"smiles": "CCCCC1CCCCC(=O)O1", "note": "(stereo not given)", "viability change, negative = cytotoxic": "-0.42%"}
{"smiles": "CCC(C)(C)C", "viability change, negative = cytotoxic": "-10.5%"}
{"smiles": "CCCC(=O)OC", "viability change, negative = cytotoxic": "6.89%"}
{"smiles": "O=C1c2ccccc2C(=O)C1c1ccc2ccccc2n1", "viability change, negative = cytotoxic": "10.6% [at 42.5 µM]"}
{"assay": "cAMP Responsive Elements (CRE) small molecule agonists, cell-based qHTS assay: qHTS cell viability counter screen (AID 2060914); also: nearly all actives have a fitted effect of over 50% in size", "settings": "CRE-bla HEK293T viability, CellTiter-Glo luminescence, 5 h; series mostly up to 92.4 µM; activity change, negative = cytotoxicity: at the top concentration", "method_in_brief": "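CRE-bla HEK293T cells in 10% dialyzed FBS medium were exposed to compounds for 3 h at 37C after 18 h plating. CellTiter-Glo was then added in the same wells, and luminescence was read after 30 min at room temperature.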"}
{"smiles": "O=C1c2ccccc2C(=O)C1c1ccccc1", "activity change, negative = cytotoxicity": "-0.701% [at 42.5 µM]"}
{"smiles": "Cc1cc(C(C)(C)C)c(O)c(C)c1CC1=NCCN1", "activity change, negative = cytotoxicity": "-0.41% [at 42.5 µM]"}
{"smiles": "CC(=O)C1CCCCC1=O", "note": "(stereo not given)", "activity change, negative = cytotoxicity": "14.2%"}
{"smiles": "CN1C(C)(C)CCCC1(C)C", "activity change, negative = cytotoxicity": "-5.16% [at 42.5 µM]"}
{"smiles": "CCCCC(CC)COC(=O)CCCCCCCC(=O)OCC(CC)CCCC", "note": "(stereo not given)", "Potency": "inactive"}
{"smiles": "FC(F)(F)c1ccc(Cl)c(Cl)c1", "Potency": "inactive"}
{"smiles": "COc1cc2c(cc1OC)-c1cc(=Nc3c(C)cc(C)cc3C)n(C)c(=O)n1CC2", "activity change, negative = cytotoxicity": "-3.1% [at 42.5 µM]"}
{"smiles": "Nc1ccccc1N", "Potency": "inactive"}
{"smiles": "CCCCNC1CC(C)(C)NC(C)(C)C1", "activity change, negative = cytotoxicity": "1.11%"}
{"smiles": "Cc1ccc(O)c2ncccc12", "activity change, negative = cytotoxicity": "-0.429% [at 42.5 µM]"}
{"smiles": "O=C1CCC(=O)N1Cl", "activity change, negative = cytotoxicity": "-8.89%"}
{"smiles": "CCOC(=O)n1ccn(C)c1=S", "activity change, negative = cytotoxicity": "1.58%"}
{"smiles": "CC(=O)Oc1ccc([N+](=O)[O-])cc1CCl", "activity change, negative = cytotoxicity": "-1.67%"}
{"smiles": "COc1cc2nc(N3CCN(C(=O)C4COc5ccccc5O4)CC3)nc(N)c2cc1OC", "note": "(stereo not given)", "activity change, negative = cytotoxicity": "-1.84% [at 42.5 µM]"}
{"smiles": "O=c1n(CC2CO2)c(=O)n(CC2CO2)c(=O)n1CC1CO1", "note": "(stereo not given)", "Potency": "inactive"}
{"smiles": "C#C[C@]1(O)CC[C@H]2[C@@H]3CCc4cc(OC)ccc4[C@H]3CC[C@@]21C", "Potency": "inactive"}
{"smiles": "Cc1c(NC(=O)c2cccnc2)c(=O)n(-c2ccccc2)n1C", "activity change, negative = cytotoxicity": "6.95% [at 42.5 µM]"}
{"smiles": "c1ccc2c(c1)[nH]c1ccccc12", "Potency": "inactive"}
{"smiles": "CCC(C)(C)C(=O)O[C@H]1C[C@@H](C)C=C2C=C[C@H](C)[C@H](CC[C@@H]3C[C@@H](O)CC(=O)O3)[C@H]21", "Potency": "inactive"}
{"smiles": "CCCCCCCCCCCCCCCCCC[N+](C)(C)Cc1ccccc1", "Potency": "55 µM (active)"}
{"smiles": "C[C@]12CC[C@@H]3c4ccc(O)cc4CC[C@H]3[C@@H]1CC[C@H]2O", "Potency": "inactive"}
{"smiles": "CCCCCCCCCCCCCC[N+](C)(C)Cc1ccccc1", "Potency": "22 µM (active) and 11.9 µM (active)"}
{"smiles": "CC(CO)(CO)C(=O)O", "activity change, negative = cytotoxicity": "-12.3%"}
{"smiles": "COC(=O)CCC(=O)O", "activity change, negative = cytotoxicity": "3.94%"}
{"smiles": "CCCCOC(=O)C(C)OC(=O)CCC", "note": "(stereo not given)", "activity change, negative = cytotoxicity": "7.87%"}
{"smiles": "CN(C)CCC(c1ccc(Cl)cc1)c1ccccn1", "note": "(stereo not given)", "Potency": "inactive"}
{"smiles": "C=CC(=O)NCOCCCC", "Potency": "inactive"}
{"smiles": "COCc1c(C(C)C)nc(C(C)C)c(/C=C/[C@@H](O)C[C@@H](O)CC(=O)O)c1-c1ccc(F)cc1", "Potency": "inactive"}
{"smiles": "CCc1cccc(C)c1N", "Potency": "inactive"}
{"smiles": "Cc1ccc(C(C)C)cc1O", "activity change, negative = cytotoxicity": "-10.7%"}
{"smiles": "COCCc1ccc(OCC2CO2)cc1", "note": "(stereo not given)", "activity change, negative = cytotoxicity": "0.194% [at 42.5 µM]"}
{"smiles": "CCCC(c1cc(C(C)(C)C)c(O)cc1C)c1cc(C(C)(C)C)c(O)cc1C", "Potency": "31 µM (active)"}
{"smiles": "N#Cc1cc(NC(=O)C(=O)O)c(Cl)c(NC(=O)C(=O)O)c1", "activity change, negative = cytotoxicity": "-0.873% [at 42.5 µM]"}
{"smiles": "O=C(O)c1cccc(Oc2ccccc2)c1", "activity change, negative = cytotoxicity": "-0.397%"}
{"smiles": "CCC(C)CO", "note": "(stereo not given)", "activity change, negative = cytotoxicity": "-13%"}
{"smiles": "O=C(O)c1cccc(C(=O)O)c1", "Potency": "inactive"}
{"smiles": "CCCCC1CCCCC(=O)O1", "note": "(stereo not given)", "activity change, negative = cytotoxicity": "6.85%"}
{"smiles": "CCC(C)(C)C", "activity change, negative = cytotoxicity": "-10.2%"}
{"smiles": "CCCC(=O)OC", "activity change, negative = cytotoxicity": "-2.04%"}
{"smiles": "O=C1c2ccccc2C(=O)C1c1ccc2ccccc2n1", "activity change, negative = cytotoxicity": "-14.8% [at 42.5 µM]"}
